High-throughput results deposited in PubChem BioAssay by National Center for Advancing Translational Sciences (NCATS).
RE007 growth inh: qHTS Assay for Inhibitors of the HIV-1 protein Vpr; S. pombe RE007 Vpr strain, BacTiter-Glo ATP luminescence, 24 h; Potency, µM (series often up to 92.2 µM), actives largely listed as inhibitors; 360,000 compounds, 0.21% hits; AID 651644, 2012; active = well fitted falling curve with a large enough effect; inconclusive = small, poorly fitted or top-dose-only effect; inactive = no such curve, though single readings can be large or run the other way; also: nearly all actives have a fitted effect of over 50% in size
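Fission yeast RE007 carrying one integrated HIV-1 vpr copy, seeded at OD 0.01 in PMG+AL medium with 23 nL pinned compound. Grown 24 h at 30 degrees; viability read by BacTiter-Glo luminescence after 5 min.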
Sm TGR block: qHTS Assay for the Inhibitors of Schistosoma Mansoni Peroxiredoxins | purified TGR, DTNB reduction, TNB absorbance 405 nm | Potency, µM (series often up to 114 µM), hits mostly inhibitors | 360,000 compounds, 3% hits | AID 485364, 2010; also: nearly all actives have a fitted effect of over 60% in size
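First, TGR (20 nM dispensed) and NADPH were mixed with compound. Second, a 15 min room-temperature incubation followed. Third, further NADPH and then DTNB were added to start the reaction. Finally, TNB absorbance was monitored kinetically.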
Tb PYK inh: qHTS of Trypanosoma Brucei Inhibitors | TbPYK enzyme, Kinase-Glo Plus ATP luminescence, 45 min | 410,000 compounds, 0.12% hits | AID 624173, 2012 | Potency, µM (titrated, usually from 76.8 µM), actives largely listed as inhibitors; also: nearly all actives have a fitted effect of over 50% in size
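Enzyme and substrate buffer are dispensed first and compound is pin-transferred. ADP at 130 uM final then starts the reaction, which runs 45 min at room temperature. Detection reagent is added for 10 min before luminescence is imaged.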
HCMV inh: qHTS Assay for inhibitors of the human cytomegalovirus (HCMV); 410,000 compounds, 4.5% hits; HFF cells, HCMV-luciferase reporter, 72 h; active compounds read low; activity change, negative = inhibition, % at 57.5 µM; in the data active = activity change below about -60%; inconclusive = no clear call, values can overlap the other calls; inactive = above about -39%
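HFF cells seeded 16 h at 37C, treated with compounds, infected with luciferase-reporter HCMV at MOI 1 PFU/cell; luciferase read at 72 h post infection, normalized to buffer-only and Salinomycin controls.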
Giardia FBPA inh: qHTS Assay for Inhibitors of Fructose-1,6-bisphosphate Aldolase from Giardia Lamblia. purified Giardia FBPA. A8B2U2. Potency, µM (titrated, usually from 59.6 µM), usual class: inhibitors. 290,000 compounds, 0.71% hits; also: nearly all actives have a fitted effect of over 55% in size
Target sequence (A8B2U2 whole entry, looked up): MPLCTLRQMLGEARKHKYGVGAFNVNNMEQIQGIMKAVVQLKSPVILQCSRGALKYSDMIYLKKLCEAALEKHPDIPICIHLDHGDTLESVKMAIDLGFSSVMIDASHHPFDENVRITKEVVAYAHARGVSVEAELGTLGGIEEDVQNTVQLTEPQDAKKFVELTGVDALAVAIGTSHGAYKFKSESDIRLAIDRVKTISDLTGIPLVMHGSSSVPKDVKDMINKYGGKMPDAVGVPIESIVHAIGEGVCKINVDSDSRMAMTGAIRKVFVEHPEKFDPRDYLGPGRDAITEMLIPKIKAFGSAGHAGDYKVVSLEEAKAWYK
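Giardia FBPA (40 nM reagent) was preincubated 10 min at RT with compound (up to 57.5 uM final), then substrate plus GAPDH/TPI/NAD/arsenate coupling system with diaphorase/resazurin was added; resorufin fluorescence (525/598 nm) was read after 20 min.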
FMDV antiviral: High Throughput Screening for Foot and Mouth Disease Virus Antivirals. AID 1159524, 2015. Potency, µM (top dose mostly 57.9 µM), usual class: inhibitors. FMDV antiviral cell-based qHTS. 410,000 compounds, 1.2% hits; calls by dose curve; tested in HEK293T cells; also: read-out not given here; nearly all actives have a fitted effect of over 45% in size
Each line names hits and unclear results; the compound was inactive in the other large screens. The list is not random: actives were taken first. Their share in the collection is about 7.7%. Unless noted, calls follow the shape of the dose curve; as a rule, active = well fitted curve in the direction sought with a large enough effect; inconclusive = small, poorly fitted or top-dose-only effect, or another doubt; inactive = no such curve, though single readings can be large; an effect the other way counts as inactive or inconclusive.

C[C@@H]1O[C@@H](O[C@H]2C[C@@H](O)[C@]3(CO)[C@@H]4C(CC[C@]3(O)C2)[C@@]2(O)CC[C@H](C3COC(=O)C3)[C@@]2(C)C[C@H]4O)[C@H](O)[C@H](O)[C@H]1O (stereo partly specified)	HCMV inh -99, FMDV antiviral inconclusive (no result: Giardia FBPA inh)
Cn1nc(-c2ccc(C(=O)Nc3ccc(F)cc3)cc2)c2ccccc2c1=O	FMDV antiviral 40µM
O=C(NCc1ccco1)C1CCN(S(=O)(=O)N2CCOCC2)CC1	Sm TGR block 50µM
COC(=O)c1ccc(NC(=O)CC2C(=O)N(c3cccc(C)c3)C(=O)N2Cc2ccco2)cc1 (stereo unspecified)	none (no result: RE007 growth inh, Giardia FBPA inh)
COc1ccccc1C(=O)N(Cc1cc2cccc(C)c2nc1N1CCC(O)CC1)C1CC1	none (no result: RE007 growth inh, Sm TGR block, Tb PYK inh, HCMV inh, Giardia FBPA inh)
O=C(COc1ccc2ccc(=O)oc2c1)Nc1cccc(S(=O)(=O)N2CCCCC2)c1	FMDV antiviral 14µM (no result: Giardia FBPA inh)
CCOC(=O)CSc1cc(CS(=O)c2ccc(Cl)cc2)nc(-c2ccccc2)n1 (stereo unspecified)	none
CCOc1cc(CNC(=O)NC2COc3ccccc3C2)cc(OCC)c1OCC (stereo unspecified)	none (no result: RE007 growth inh, Giardia FBPA inh)
CC(=O)N1CCc2c(sc3c2c(=O)n(CCc2ccccc2)c(=O)n3Cc2ccc(F)cc2)C1	HCMV inh -61, FMDV antiviral inconclusive (no result: RE007 growth inh, Giardia FBPA inh)
CC(C)c1ccc(NC(=O)C(c2ccc3c(c2)OCO3)N2CCCCC2)cc1 (stereo unspecified)	none
CC(C)c1nc2sc3c(SCC(=O)NCc4ccco4)ncnc3c2c2c1CCC2	Sm TGR block 25.1µM, FMDV antiviral inconclusive
O=C(/C=C/c1cccnc1)c1cccc(O)c1	Sm TGR block 28.2µM
CCOC(=O)C1CCCN(C(=O)Cn2ncc3c(C)n(Cc4ccc(Cl)cc4)c(C)c3c2=O)C1 (stereo unspecified)	FMDV antiviral 18µM (no result: RE007 growth inh, Giardia FBPA inh)
COc1ccc(Br)cc1S(=O)(=O)N1CCN=C1c1ccccc1	none (no result: Giardia FBPA inh)
CCCn1c(/C=C/c2cc[n+](C)cc2)nc2ccccc21	HCMV inh inconclusive
COc1ccc(S(=O)(=O)N(Cc2cccnc2)Cc2cc3ccccc3[nH]c2=O)cc1	HCMV inh inconclusive (no result: Giardia FBPA inh)
COc1ccc(S(=O)(=O)N2CCN(Cc3cc(OC)c(O)c(OC)c3)CC2)cc1	Sm TGR block 3.5µM, Giardia FBPA inh inconclusive
CCOC(=O)N1CCN(c2nc(-c3ccco3)cc(C(F)(F)F)n2)CC1	HCMV inh -62, FMDV antiviral inconclusive
Cc1cccc(Cn2nc(C(C)(C)C)cc2C(=O)Nc2ccc(F)cc2)c1	HCMV inh -93, FMDV antiviral inconclusive
Cc1sc(NC(=O)c2ccco2)c(C(c2ccncc2)N2CCOCC2)c1C (stereo unspecified)	none
O=C(C=Cc1ccccc1)c1ccc([N+](=O)[O-])cc1	none (no result: Sm TGR block, Giardia FBPA inh)
CCn1cc(C(=O)O)c(=O)c2cc(F)c(N3CCN(C(=S)Nc4ccccc4OC)CC3)cc21	none
O=C1CSc2ccc(C(=O)N3CCCCC3)cc2N1	HCMV inh -68 (no result: Sm TGR block, Giardia FBPA inh)
O=C(CSc1nc2sc3c(c2c(=O)n1-c1ccccc1)CCCC3)NCc1ccco1	HCMV inh -93.5
C/C(=N\Nc1ccc(S(N)(=O)=O)cc1[N+](=O)[O-])c1ccc2c(c1)OCO2	HCMV inh inconclusive, FMDV antiviral 35µM (no result: Sm TGR block)
O=C(NCC1CCCCC1)c1cc2ccccc2cc1O	HCMV inh -75 (no result: Giardia FBPA inh)
Cc1cccc(CN2CCN(C(=O)CCl)CC2)c1	Sm TGR block 35µM, FMDV antiviral 35µM
CN(C)CCCNc1ncnc2sc(-c3ccccc3)cc12	Giardia FBPA inh inconclusive
Cc1ccccc1N1CCN(C(=O)c2ccccc2NC(=O)/C=C\C(=O)O)CC1	Sm TGR block inconclusive
O=C(CCc1ccncc1)NC1CCCc2c1cnn2-c1ccc(F)cc1F (stereo unspecified)	HCMV inh -73, FMDV antiviral inconclusive
